{
  "source": "the supplement of paper PMC12350171",
  "note": "Structures can show the parent of a compound that is named as a salt. Unmarked numbers belong to inactive results.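 Rule for the calls: active = normalised median growth AUC below 0.1 of DMSO control; inactive = AUC 0.1 or higher.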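 Note: active when median AUC fell below 0.1.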",
  "data": [
    {"test_system": "S. enterica typhimurium tolC KO", "test": "growth AUC normalised to DMSO control (median) (fraction of control); higher = less growth inhibition, active = hit call of the paper", "details": "20 µM", "in_short": "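For normalised area under the curve, growth curves were truncated at entry into stationary phase, integrated by the trapezoidal rule and divided against vehicle wells on the same plate. The curves came from strains passaged twice overnight without oxygen and then grown in mGAM in 96-well plates at a starting OD578 of 0.01. Each well held an approved-drug library compound at 20 μM with 1% DMSO, and OD578 was read hourly for 24 h in an anaerobic incubator. Values are medians of three biological replicates.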", "values": [
      {"smiles": "CS(=O)(=O)c1ccc([C@@H](O)[C@@H](CO)NC(=O)C(Cl)Cl)cc1", "note": "[Thiamphenicol]", "growth AUC normalised to DMSO control": 0.281},
      {"smiles": "COC(=O)C1=C(C)NC(C)=C(C(=O)OC(C)C)C1c1cccc2nonc12", "note": "(configuration not stated) [Isradipine]", "growth AUC normalised to DMSO control": 0.979},
      {"smiles": "NS(=O)(=O)c1cc2c(cc1C(F)(F)F)NCNS2(=O)=O", "note": "[Hydroflumethiazide]", "growth AUC normalised to DMSO control": 1.01},
      {"smiles": "CN(C)CCN(Cc1cccs1)c1ccccn1", "note": "[Methapyrilene hydrochloride]", "growth AUC normalised to DMSO control": 0.985},
      {"smiles": "C[C@]12CC[C@@H]3c4ccc(OS(=O)(=O)O)cc4CC[C@H]3[C@@H]1CCC2=O", "note": "[Estropipate piperazine salt]", "growth AUC normalised to DMSO control": 0.996},
      {"smiles": "CN(CCCCCCCCCCN(C)C(=O)Oc1cccc([N+](C)(C)C)c1)C(=O)Oc1cccc([N+](C)(C)C)c1", "note": "[Demecarium bromide]", "growth AUC normalised to DMSO control": 0.922},
      {"smiles": "O=C(OCC(O)CO)c1ccccc1Nc1ccnc2cc(Cl)ccc12", "note": "(configuration not stated) [Glafenine hydrochloride]", "growth AUC normalised to DMSO control": 0.935},
      {"smiles": "NC(=O)c1cnccn1", "note": "[Pyrazinamide]", "growth AUC normalised to DMSO control": 0.999},
      {"smiles": "COCCOC(=O)C1=C(C)NC(C)=C(C(=O)OC(C)C)C1c1cccc([N+](=O)[O-])c1", "note": "(configuration not stated) [Nimodipine]", "growth AUC normalised to DMSO control": 0.967},
      {"smiles": "Cn1c(=O)c2c(ncn2CCO)n(C)c1=O", "note": "[Etofylline]", "growth AUC normalised to DMSO control": 0.993},
      {"smiles": "CCN(CCCc1ccccc1)CCCc1ccccc1", "note": "[Alverine citrate salt]", "growth AUC normalised to DMSO control": 0.961},
      {"smiles": "N=C(N)NC(=O)c1nc(Cl)c(N)nc1N", "note": "[Amiloride hydrochloride dihydrate]", "growth AUC normalised to DMSO control": 0.996},
      {"smiles": "CC(=C(CCO)SSCC1CCCO1)N(C=O)Cc1cnc(C)nc1N", "note": "(stereo in doubt) [Fursultiamine hydrochloride]", "growth AUC normalised to DMSO control": 0.999},
      {"smiles": "CC(=O)N[C@@H](CC(C)C)C(=O)O", "note": "[N-Acetyl-L-leucine]", "growth AUC normalised to DMSO control": 0.996},
      {"smiles": "OCCN1CCN(CCCN2c3ccccc3C=Cc3ccccc32)CC1", "note": "[Opipramol dihydrochloride]", "growth AUC normalised to DMSO control": 0.968},
      {"smiles": "CC1(C)[C@@H](OC(=O)CCC(=O)O)CC[C@]2(C)[C@H]3C(=O)C=C4[C@@H]5C[C@@](C)(C(=O)O)CC[C@]5(C)CC[C@@]4(C)[C@]3(C)CC[C@@H]12", "note": "[Carbenoxolone disodium salt]", "growth AUC normalised to DMSO control": 0.987},
      {"smiles": "CC(=O)O[C@]1(C(C)=O)CC[C@H]2[C@@H]3C=C(C)C4=CC(=O)CC[C@@H]4[C@H]3CC[C@@]21C", "note": "[Nomegestrol acetate]", "growth AUC normalised to DMSO control": 0.94},
      {"smiles": "Cc1ccccc1N1C(=O)c2cc(S(N)(=O)=O)c(Cl)cc2NC1C", "note": "(configuration not stated) [Metolazone]", "growth AUC normalised to DMSO control": 0.997},
      {"smiles": "CCCOc1ccc(C(=O)OCCN(CC)CC)cc1N", "note": "[Proparacaine hydrochloride]", "growth AUC normalised to DMSO control": 1.01},
      {"smiles": "CN(N=O)C(=O)N[C@H]1C(O)O[C@H](CO)[C@@H](O)[C@@H]1O", "note": "(mixture of isomers) [Streptozotocin]", "growth AUC normalised to DMSO control": 0.694},
      {"smiles": "CC(C[N+](C)(C)C)OC(N)=O", "note": "(configuration not stated) [Bethanechol chloride]", "growth AUC normalised to DMSO control": 0.993},
      {"smiles": "CN(C)CCOC(c1ccccc1)c1ccccc1.Cn1c(=O)c2[nH]c(Cl)nc2n(C)c1=O", "note": "[Dimenhydrinate]", "growth AUC normalised to DMSO control": 0.983},
      {"smiles": "CC(=O)OCC(=O)[C@@]12N=C(C)O[C@@H]1C[C@H]1[C@@H]3CCC4=CC(=O)C=C[C@]4(C)[C@H]3[C@@H](O)C[C@@]12C", "note": "[Deflazacort]", "growth AUC normalised to DMSO control": 0.987},
      {"smiles": "C[C@H](CCC(=O)O)[C@H]1CC[C@H]2[C@@H]3[C@@H](O)C[C@@H]4C[C@H](O)CC[C@]4(C)[C@H]3CC[C@]12C", "note": "[Urosiol]", "growth AUC normalised to DMSO control": 1.01},
      {"smiles": "CCc1c2c(nc3ccc(OC(=O)N4CCC(N5CCCCC5)CC4)cc13)-c1cc3c(c(=O)n1C2)COC(=O)[C@]3(O)CC", "note": "[Irinotecan hydrochloride trihydrate]", "growth AUC normalised to DMSO control": 0.986},
      {"smiles": "Cc1ccc(S(=O)(=O)NC(=O)NN2CC3CCCC3C2)cc1", "note": "(configuration not stated) [Gliclazide]", "growth AUC normalised to DMSO control": 1.01},
      {"smiles": "CC(C(=O)O)c1ccc2c(c1)Cc1cccnc1O2", "note": "(configuration not stated) [Pranoprofen]", "growth AUC normalised to DMSO control": 1},
      {"smiles": "CC(=O)OCC(=O)[C@@]1(OC(C)=O)[C@@H](C)C[C@H]2[C@@H]3C[C@H](F)C4=CC(=O)C=C[C@]4(C)[C@@]3(F)[C@@H](O)C[C@@]21C", "note": "[Diflorasone Diacetate]", "growth AUC normalised to DMSO control": 1},
      {"smiles": "COc1ccc2c3c1O[C@H]1C[C@@H](O)C=C[C@@]31CCN(C)C2", "note": "[Galanthamine hydrobromide]", "growth AUC normalised to DMSO control": 0.995},
      {"smiles": "CCN1CCCC1CNC(=O)c1cc(S(N)(=O)=O)ccc1OC", "note": "(configuration not stated) [Sulpiride]", "growth AUC normalised to DMSO control": 0.999},
      {"smiles": "NS(=O)(=O)c1cc2c(cc1Cl)NC(CC1CCCC1)NS2(=O)=O", "note": "(configuration not stated) [Cyclopenthiazide]", "growth AUC normalised to DMSO control": 0.991},
      {"smiles": "CN1CCN(C(c2ccccc2)c2ccc(Cl)cc2)CC1", "note": "(configuration not stated) [Chlorcyclizine hydrochloride]", "growth AUC normalised to DMSO control": 0.958}
    ]}
  ]
}
